# Experimental data published in PubChem BioAssay (EPA / NIEHS).
# Several values for one entry are separate records, joined by “and”; a condition that tells them apart may be missing. Equal values may be shown once. Inconclusive results are not listed. Activity calls are given as the source filed them. Rule for the calls, unless noted: active = hit-call score of the fitted dose curve at least 0.9, where 1 is the maximum; inconclusive = response in the unintended direction; inactive = score below 0.9.
# What was measured:
# [1] = molecular target: human CYP2D6, CYP2D6 (gene 1565) (UniProt P10635); assay: NVS_ADME_hCYP2D6: NovaScreen (NVS) CYP450-related Enzyme Activity (ADME) Assay for human CYP2D6 (AID 2283107)
# In short: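 Insect-cell recombinant enzyme + fluorogenic substrate, cell-free; 1 h incubation; fluorescence intensity readout. Acetonitrile = neg. ctrl/baseline. Single-point 10 uM, duplicate; follow-up concentration series.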
# [2] = molecular target: human CYP2C9, CYP2C9 (gene 1559) (UniProt P11712); assay: NVS_ADME_hCYP2C9: NovaScreen (NVS) CYP450-related Enzyme Activity (ADME) Assay for human CYP2C9 (AID 2283108)
# In short: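 Cell-free assay of recombinant human CYP2C9 produced in Sf9 cells, with enzyme activity read by fluorescence intensity 0.75 h after compound addition. Loss of signal versus an acetonitrile negative control indicates inhibition. Primary screen used 10 uM in duplicate; actives were retested in concentration series.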
# [3] = molecular target: Cytochrome P450 2C19 (Homo sapiens) (UniProt P33261); assay: NVS_ADME_hCYP2C19: NovaScreen (NVS) CYP450-related Enzyme Activity (ADME) Assay for human CYP2C19 (AID 2283113);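 for AC50: potency for inhibition seen as loss of fluorescent signal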
# In short: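 Fluorescence intensity was measured 1 hour after chemicals were added to insect-cell-derived recombinant CYP2C19 with fluorogenic substrate. Decreased signal versus acetonitrile control was taken as reduced enzyme activity; initial testing used 10 uM in duplicate.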
# [4] = molecular target: rat CYP2D1, Cyp2d1 (gene 266684) (UniProt P10633); assay: NVS_ADME_rCYP2D1: NovaScreen (NVS) CYP450-related Enzyme Activity (ADME) Assay for rat CYP2D1 (AID 2283122)
# In short: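 Rat CYP2D1 enzyme activity measured by fluorescence intensity in a cell-free format, 0.75 h post-dosing, acetonitrile as negative control. Screening at 10 uM in duplicate, with actives followed in concentration series up to 20 uM.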
# [5] = molecular target: rat CYP3A2, Cyp3a2 (gene 266682) (UniProt P05183); assay: NVS_ADME_rCYP3A2: NovaScreen (NVS) CYP450-related Enzyme Activity (ADME) Assay for rat CYP3A2 (AID 2283128)
# In short: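 Fluorescence readout of extracted rat CYP3A2 activity 0.5 h post-dose, acetonitrile as negative control. Single-point testing in duplicate at 10 uM, followed by concentration series to a 20 uM maximum for actives.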
# [6] = molecular target: human CYP2C8, CYP2C8 (gene 1558) (UniProt P10632); assay: NVS_ADME_hCYP2C8: NovaScreen (NVS) CYP450-related Enzyme Activity (ADME) Assay for human CYP2C8 (AID 2283104; active = hit-call score of the fitted dose curve at least 0.9, where 1 is the maximum; inactive = score below 0.9)
# In short: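 Fluorescence readout of substrate turnover by recombinant CYP2C8 after 0.5 h, baseline acetonitrile. Single-concentration duplicate screen at 10 uM preceded singleton concentration series (max 20 uM) for compounds passing the inhibition threshold.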
# [7] = molecular target: rat CYP2A2, Cyp2a2 (gene 24895) (UniProt P15149); assay: NVS_ADME_rCYP2A2: NovaScreen (NVS) CYP450-related Enzyme Activity (ADME) Assay for rat CYP2A2 (AID 2283116)
# In short: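 Compounds first tested in duplicate at 10 uM, then in singleton concentration series up to 20 uM when over threshold. Activity of the recombinant enzyme read by fluorescence at 0.2 h, normalised to acetonitrile vehicle.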
# [8] = molecular target: human CYP2B6, CYP2B6 (gene 1555) (UniProt P20813); assay: NVS_ADME_hCYP2B6: NovaScreen (NVS) CYP450-related Enzyme Activity (ADME) Assay for human CYP2B6 (AID 2283101)
# In short: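 Recombinant human CYP2B6 with fluorogenic substrate, read by fluorescence intensity 1 h after dosing. Primary screen in duplicate at 10 uM, actives followed in concentration series; signal loss relative to acetonitrile control.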
# [9] = molecular target: Cytochrome P450 2C18 (Homo sapiens) (UniProt P33260); assay: NVS_ADME_hCYP2C18: NovaScreen (NVS) CYP450-related Enzyme Activity (ADME) Assay for human CYP2C18 (AID 2283103; active = hit-call score of the fitted dose curve at least 0.9, where 1 is the maximum; inactive = score below 0.9)
# In short: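 Enzyme activity measured by fluorescence 0.5 h after compound addition, using recombinant CYP2C18 and a specific substrate. Actives from duplicate 10 uM screening were retested in concentration series (top 20 uM); acetonitrile served as negative baseline.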
# [10] = molecular target: human CYP2J2, CYP2J2 (gene 1573) (UniProt P51589); assay: NVS_ADME_hCYP2J2: NovaScreen (NVS) CYP450-related Enzyme Activity (ADME) Assay for human CYP2J2 (AID 2283106)
# In short: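 Chemicals were first tested at 10 uM in duplicate, and hits meeting criteria such as 30% inhibition were run in singleton concentration series with a 20 uM top concentration. Enzyme activity of recombinant CYP2J2 was measured by fluorescence after 1 h, relative to acetonitrile.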
# [11] = molecular target: rat CYP2C11, Cyp2c11 (gene 29277) (UniProt P08683); assay: NVS_ADME_rCYP2C11: NovaScreen (NVS) CYP450-related Enzyme Activity (ADME) Assay for rat CYP2C11 (AID 2283118)
# In short: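 Screened first at 10 uM in duplicate, hits followed by concentration-response. Recombinant rat enzyme activity monitored by fluorescence 0.33 h post-dosing, normalised to acetonitrile negative control.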
# rat CYP2C6, gene 293989 = assay: NVS_ADME_rCYP2C6: NovaScreen (NVS) CYP450-related Enzyme Activity (ADME) Assay for rat CYP2C6 (AID 2283120)
# In short: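 Compounds first tested in duplicate at 10 uM, hits (e.g. 30% inhibition) re-run in singleton dose series to a 20 uM top concentration. Enzyme activity of recombinant rat CYP2C6 measured via fluorescent substrate turnover after 1 h; acetonitrile baseline.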
# [12] = molecular target: rat CYP2D2, Cyp2d26 (gene 25053) (UniProt P10634); assay: NVS_ADME_rCYP2D2: NovaScreen (NVS) CYP450-related Enzyme Activity (ADME) Assay for rat CYP2D2 (AID 2283124)
# In short: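 Single-concentration duplicate testing at 10 uM, followed by concentration-response (top 20 uM) for chemicals passing threshold. Enzyme activity of the recombinant rat isoform measured by fluorescence after 0.75 h, acetonitrile as baseline.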
# rat CYP3A1, gene 25642 = assay: NVS_ADME_rCYP3A1: NovaScreen (NVS) CYP450-related Enzyme Activity (ADME) Assay for rat CYP3A1 (AID 2283126)
# In short: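 Compounds went first at 10 uM duplicate, then to series with 20 uM maximum. Fluorescence from substrate turnover by the recombinant enzyme was measured 0.5 h post-dosing, inhibition scored against acetonitrile vehicle.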
# [13] = molecular target: human CYP1A2, CYP1A2 (gene 1544) (UniProt P05177); assay: NVS_ADME_hCYP1A2: NovaScreen (NVS) CYP450-related Enzyme Activity (ADME) Assay for human CYP1A2 (AID 2283102);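 for AC50: potency for inhibition since loss of fluorescence marks reduced CYP1A2 activity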
# In short: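 rec. hCYP1A2 (insect cells), cell-free; fluorogenic substrate; 0.5 h; FI read. Baseline = acetonitrile; signal loss = inhibition. 10 uM duplicate primary → conc. series for actives.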
# [14] = molecular target: rat CYP2C13, Cyp2c13 (gene 171521) (UniProt P20814); assay: NVS_ADME_rCYP2C13: NovaScreen (NVS) CYP450-related Enzyme Activity (ADME) Assay for rat CYP2C13 (AID 2283121)
# In short: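 Inhibition is read as decreased fluorescent product formation, referenced to acetonitrile vehicle. Cell-free recombinant rat Cyp2c13 reaction ran 0.75 hour; compounds first at 10 uM in duplicate, then concentration series for actives.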
# [15] = molecular target: rat CYP2A1, Cyp2a1 (gene 24894) (UniProt P11711); assay: NVS_ADME_rCYP2A1: NovaScreen (NVS) CYP450-related Enzyme Activity (ADME) Assay for rat CYP2A1 (AID 2283114; active = hit-call score of the fitted dose curve at least 0.9, where 1 is the maximum; inactive = score below 0.9)
# In short: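 Cell-free fluorescence enzyme-activity read on recombinant rat CYP2A1, taken 0.75 h post-dosing. Compounds were screened in duplicate at 10 uM, then hits tested in concentration series (max 20 uM); inhibition scored relative to acetonitrile baseline.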
# [16] = molecular target: rat CYP2C12, Cyp2c12 (gene 25011) (UniProt P11510); assay: NVS_ADME_rCYP2C12: NovaScreen (NVS) CYP450-related Enzyme Activity (ADME) Assay for rat CYP2C12 (AID 2283119)
# In short: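 Fluorescent-substrate turnover by recombinant rat CYP2C12, measured at 0.5 h, normalized to acetonitrile vehicle. Chemicals screened first at a single 10 uM concentration in duplicate, with concentration series for actives.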
# Chain of human CYP2J2, CYP2J2 (gene 1573) (P51589 whole entry, looked up): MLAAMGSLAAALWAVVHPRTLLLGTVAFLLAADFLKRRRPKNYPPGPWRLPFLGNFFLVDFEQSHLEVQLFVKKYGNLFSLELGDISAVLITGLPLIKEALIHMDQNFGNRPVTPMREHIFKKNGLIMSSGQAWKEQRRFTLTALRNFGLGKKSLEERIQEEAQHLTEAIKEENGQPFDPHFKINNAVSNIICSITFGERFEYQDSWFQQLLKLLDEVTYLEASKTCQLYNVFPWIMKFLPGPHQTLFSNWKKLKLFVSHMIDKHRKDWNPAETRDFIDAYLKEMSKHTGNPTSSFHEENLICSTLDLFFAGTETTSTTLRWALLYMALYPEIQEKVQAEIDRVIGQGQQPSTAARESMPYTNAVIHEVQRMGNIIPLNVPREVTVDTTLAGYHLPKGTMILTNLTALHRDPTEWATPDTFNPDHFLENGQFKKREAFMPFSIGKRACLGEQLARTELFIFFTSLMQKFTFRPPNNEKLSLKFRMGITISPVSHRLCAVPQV
# Chain of rat CYP2A2, Cyp2a2 (gene 24895) (P15149 whole entry, looked up): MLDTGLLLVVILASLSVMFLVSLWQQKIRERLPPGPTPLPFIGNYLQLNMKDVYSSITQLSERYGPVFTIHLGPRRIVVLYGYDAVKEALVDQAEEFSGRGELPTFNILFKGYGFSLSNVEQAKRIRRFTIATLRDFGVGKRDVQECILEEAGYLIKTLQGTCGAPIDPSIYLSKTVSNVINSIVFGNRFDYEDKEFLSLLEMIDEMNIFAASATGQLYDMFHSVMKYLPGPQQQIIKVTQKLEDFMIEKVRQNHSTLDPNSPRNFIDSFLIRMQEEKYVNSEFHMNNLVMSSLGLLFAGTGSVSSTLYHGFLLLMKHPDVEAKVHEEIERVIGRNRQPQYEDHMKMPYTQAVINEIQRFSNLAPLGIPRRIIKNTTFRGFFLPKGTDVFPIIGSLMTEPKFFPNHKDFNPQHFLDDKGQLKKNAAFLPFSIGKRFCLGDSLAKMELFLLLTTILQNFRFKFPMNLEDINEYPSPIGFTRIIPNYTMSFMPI
# Chain of rat CYP3A2, Cyp3a2 (gene 266682) (P05183 whole entry, looked up): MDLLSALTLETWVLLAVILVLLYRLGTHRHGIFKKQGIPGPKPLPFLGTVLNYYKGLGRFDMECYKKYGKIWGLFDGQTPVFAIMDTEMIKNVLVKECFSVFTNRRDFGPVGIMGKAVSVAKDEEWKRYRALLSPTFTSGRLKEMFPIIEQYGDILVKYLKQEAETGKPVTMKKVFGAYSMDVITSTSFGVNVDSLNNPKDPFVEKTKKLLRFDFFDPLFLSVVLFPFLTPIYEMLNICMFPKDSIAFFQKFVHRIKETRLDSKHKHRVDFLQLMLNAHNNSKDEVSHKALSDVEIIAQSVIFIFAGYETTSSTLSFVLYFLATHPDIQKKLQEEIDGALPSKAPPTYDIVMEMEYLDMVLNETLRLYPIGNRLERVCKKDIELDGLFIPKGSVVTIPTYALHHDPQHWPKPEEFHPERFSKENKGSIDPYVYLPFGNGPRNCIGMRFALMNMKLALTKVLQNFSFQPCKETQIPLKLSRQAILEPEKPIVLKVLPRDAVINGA
# Chain of Cytochrome P450 2C18 (Homo sapiens) (P33260 whole entry, looked up): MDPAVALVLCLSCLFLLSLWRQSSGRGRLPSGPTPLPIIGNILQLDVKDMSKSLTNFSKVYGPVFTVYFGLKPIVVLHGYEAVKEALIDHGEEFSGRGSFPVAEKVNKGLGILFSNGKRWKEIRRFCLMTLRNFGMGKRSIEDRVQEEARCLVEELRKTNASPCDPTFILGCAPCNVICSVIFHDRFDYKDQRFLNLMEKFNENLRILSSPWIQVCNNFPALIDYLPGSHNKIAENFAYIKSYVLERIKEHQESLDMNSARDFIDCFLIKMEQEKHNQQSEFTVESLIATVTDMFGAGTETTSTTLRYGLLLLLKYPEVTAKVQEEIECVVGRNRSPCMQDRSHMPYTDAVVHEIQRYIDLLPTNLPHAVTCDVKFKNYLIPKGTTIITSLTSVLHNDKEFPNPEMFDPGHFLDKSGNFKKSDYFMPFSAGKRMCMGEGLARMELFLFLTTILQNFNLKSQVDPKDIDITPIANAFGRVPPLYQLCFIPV
# Chain of rat CYP2C11, Cyp2c11 (gene 29277) (P08683 whole entry, looked up): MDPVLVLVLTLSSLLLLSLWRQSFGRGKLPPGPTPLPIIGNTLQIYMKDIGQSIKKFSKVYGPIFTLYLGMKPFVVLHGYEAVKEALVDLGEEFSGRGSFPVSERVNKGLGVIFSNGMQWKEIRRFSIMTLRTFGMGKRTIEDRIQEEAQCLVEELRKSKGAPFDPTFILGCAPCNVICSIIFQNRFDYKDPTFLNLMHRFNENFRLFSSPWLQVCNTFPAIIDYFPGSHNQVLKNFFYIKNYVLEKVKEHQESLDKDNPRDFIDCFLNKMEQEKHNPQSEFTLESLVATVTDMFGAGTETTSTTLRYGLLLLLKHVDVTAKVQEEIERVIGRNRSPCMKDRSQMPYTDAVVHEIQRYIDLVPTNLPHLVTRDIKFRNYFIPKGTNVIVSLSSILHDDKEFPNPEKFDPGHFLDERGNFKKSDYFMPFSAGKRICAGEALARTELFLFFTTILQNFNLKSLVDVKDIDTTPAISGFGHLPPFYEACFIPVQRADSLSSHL
# Chain of human CYP2B6, CYP2B6 (gene 1555) (P20813 whole entry, looked up): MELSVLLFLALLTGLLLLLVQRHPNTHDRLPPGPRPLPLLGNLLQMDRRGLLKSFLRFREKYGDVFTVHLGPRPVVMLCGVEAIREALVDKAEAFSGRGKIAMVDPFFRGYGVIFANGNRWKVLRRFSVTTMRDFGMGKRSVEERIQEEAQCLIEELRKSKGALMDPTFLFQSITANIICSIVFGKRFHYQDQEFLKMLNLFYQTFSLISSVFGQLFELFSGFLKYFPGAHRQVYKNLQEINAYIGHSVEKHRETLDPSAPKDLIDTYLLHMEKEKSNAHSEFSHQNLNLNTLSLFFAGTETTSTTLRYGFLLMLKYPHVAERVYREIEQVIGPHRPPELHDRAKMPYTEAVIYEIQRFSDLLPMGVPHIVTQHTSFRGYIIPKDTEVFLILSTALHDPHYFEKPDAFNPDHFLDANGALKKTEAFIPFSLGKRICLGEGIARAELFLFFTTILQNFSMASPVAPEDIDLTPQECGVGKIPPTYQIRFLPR
# Chain of human CYP2C8, CYP2C8 (gene 1558) (P10632 whole entry, looked up): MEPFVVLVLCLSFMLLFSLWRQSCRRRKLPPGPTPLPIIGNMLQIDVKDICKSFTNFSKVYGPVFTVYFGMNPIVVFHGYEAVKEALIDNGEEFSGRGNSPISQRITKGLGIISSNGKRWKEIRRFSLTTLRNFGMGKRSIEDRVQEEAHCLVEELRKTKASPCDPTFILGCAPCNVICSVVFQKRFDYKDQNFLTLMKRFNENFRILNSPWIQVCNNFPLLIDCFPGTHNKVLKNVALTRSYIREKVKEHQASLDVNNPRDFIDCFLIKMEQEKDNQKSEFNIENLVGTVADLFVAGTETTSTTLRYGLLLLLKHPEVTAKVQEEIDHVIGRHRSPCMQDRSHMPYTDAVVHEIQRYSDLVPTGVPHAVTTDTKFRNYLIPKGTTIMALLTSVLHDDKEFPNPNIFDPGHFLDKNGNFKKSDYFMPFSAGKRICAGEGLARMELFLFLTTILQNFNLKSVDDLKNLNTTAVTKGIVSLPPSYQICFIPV
# Chain of human CYP2C9, CYP2C9 (gene 1559) (P11712 whole entry, looked up): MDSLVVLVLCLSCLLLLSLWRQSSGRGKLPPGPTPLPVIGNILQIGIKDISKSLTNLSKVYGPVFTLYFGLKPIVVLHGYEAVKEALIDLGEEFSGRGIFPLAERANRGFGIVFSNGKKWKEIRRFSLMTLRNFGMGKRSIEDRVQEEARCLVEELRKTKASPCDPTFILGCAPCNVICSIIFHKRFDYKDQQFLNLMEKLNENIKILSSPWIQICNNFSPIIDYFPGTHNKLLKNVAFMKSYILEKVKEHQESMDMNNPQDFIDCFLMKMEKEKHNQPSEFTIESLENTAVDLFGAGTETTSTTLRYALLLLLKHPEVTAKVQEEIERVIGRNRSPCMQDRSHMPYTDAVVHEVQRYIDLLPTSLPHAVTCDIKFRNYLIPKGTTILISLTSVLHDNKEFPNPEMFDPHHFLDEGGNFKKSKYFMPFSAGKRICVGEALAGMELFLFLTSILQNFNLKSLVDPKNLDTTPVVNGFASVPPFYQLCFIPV
# Chain of rat CYP2D1, Cyp2d1 (gene 266684) (P10633 whole entry, looked up): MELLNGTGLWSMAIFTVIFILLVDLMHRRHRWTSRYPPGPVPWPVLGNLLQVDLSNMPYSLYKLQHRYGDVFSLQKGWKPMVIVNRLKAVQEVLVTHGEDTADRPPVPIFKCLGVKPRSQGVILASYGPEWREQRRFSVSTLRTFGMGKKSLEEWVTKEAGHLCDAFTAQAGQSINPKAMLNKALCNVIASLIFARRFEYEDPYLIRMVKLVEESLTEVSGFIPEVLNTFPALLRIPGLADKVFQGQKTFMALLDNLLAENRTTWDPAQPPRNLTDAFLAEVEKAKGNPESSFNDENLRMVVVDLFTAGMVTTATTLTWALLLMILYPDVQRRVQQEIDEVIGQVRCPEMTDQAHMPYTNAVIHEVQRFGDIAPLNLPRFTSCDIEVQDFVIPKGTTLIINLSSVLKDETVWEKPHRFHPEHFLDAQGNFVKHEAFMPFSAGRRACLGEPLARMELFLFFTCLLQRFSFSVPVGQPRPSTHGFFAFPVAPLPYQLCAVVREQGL
# Chain of rat CYP2D2, Cyp2d26 (gene 25053) (P10634 whole entry, looked up, canonical isoform): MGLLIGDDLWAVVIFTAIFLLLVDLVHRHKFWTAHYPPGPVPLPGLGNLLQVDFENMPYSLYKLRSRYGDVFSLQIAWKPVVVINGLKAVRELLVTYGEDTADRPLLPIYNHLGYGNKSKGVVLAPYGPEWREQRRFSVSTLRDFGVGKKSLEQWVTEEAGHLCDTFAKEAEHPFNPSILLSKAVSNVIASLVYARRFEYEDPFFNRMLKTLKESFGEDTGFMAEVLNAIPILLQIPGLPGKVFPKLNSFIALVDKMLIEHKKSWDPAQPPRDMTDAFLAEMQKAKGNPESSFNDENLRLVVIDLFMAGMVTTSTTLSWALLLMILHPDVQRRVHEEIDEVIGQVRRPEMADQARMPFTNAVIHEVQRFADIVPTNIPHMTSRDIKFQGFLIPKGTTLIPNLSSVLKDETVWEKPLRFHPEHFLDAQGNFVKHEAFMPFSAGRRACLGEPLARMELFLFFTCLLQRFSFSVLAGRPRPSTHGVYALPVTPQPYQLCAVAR
compound,measurement,setting,value
C=CCC1=C(C)[C@@H](OC(=O)[C@@H]2[C@@H](C=C(C)C)C2(C)C)CC1=O,AC50,[1],10 µM (active)
same,AC50,[2],5.73 µM (active)
same,AC50,[3],6390 nM (active)
same,AC50,[4],1.05 µM (active)
same,AC50,[5],7.55 µM (active)
CCc1nn(C)c(C(=O)NCc2ccc(C(C)(C)C)cc2)c1Cl,outcome,[6],inactive
Oc1ccccc1-c1ccccc1,outcome,[7],inactive
CCCC1COC(Cn2cncn2)(c2ccc(Cl)cc2Cl)O1 (stereo not drawn),AC50,[8],2.78 µM (active)
same,AC50,[9],2.15 µM (active)
same,outcome,[10],inactive
same,AC50,[1],13.9 µM (active)
same,AC50,[2],1.65 µM (active) and 4.57 µM (active)
same,AC50,[3],721 nM (active)
same,AC50,[7],106 nM (active) and 102 nM (active)
same,AC50,[11],1.45 µM (active)
same,AC50,"rat CYP2C6, gene 293989",2.45 µM (active)
same,AC50,[4],6.88 µM (active)
same,AC50,[12],7.44 µM (active) and 7.78 µM (active)
same,AC50,"rat CYP3A1, gene 25642",2.08 µM (active)
C=CC1(C)OC(=O)N(c2cc(Cl)cc(Cl)c2)C1=O (stereo not drawn),AC50,[8],6.73 µM (active) and 5.83 µM (active)
same,outcome,[13],inactive
same,AC50,[3],5.01 µM (active) and 10 µM (active) and 1.87 µM (active)
CNC(=S)S,outcome,[13],inactive
same,outcome,[9],inactive
same,outcome,[2],inactive
same,AC50,[3],7580 nM (active)
same,outcome,[14],inactive
same,outcome,"rat CYP3A1, gene 25642",inactive
CCOC(=O)CC(SP(=S)(OC)OC)C(=O)OCC (stereo not drawn),AC50,[8],0.899 µM (active)
same,AC50,[13],0.837 µM (active)
same,AC50,[9],0.459 µM (active)
same,outcome,[6],inactive
same,AC50,[10],0.369 µM (active)
same,AC50,[1],4.68 µM (active)
same,AC50,[2],0.752 µM (active)
same,AC50,[3],32 nM (active)
same,AC50,[15],5.52 µM (active)
same,AC50,[7],2.59 µM (active)
same,AC50,[11],0.399 µM (active)
same,AC50,[16],6.05 µM (active)
same,AC50,"rat CYP2C6, gene 293989",0.0501 µM (active)
same,AC50,[14],8.12 µM (active)
same,AC50,[12],6.28 µM (active)
same,AC50,"rat CYP3A1, gene 25642",1.88 µM (active)
same,AC50,[5],0.306 µM (active)
OC(c1ccc(Cl)cc1)(c1cncnc1)c1ccccc1Cl (stereo not drawn),AC50,[8],5.75 µM (active)
same,AC50,[9],6.02 µM (active)
same,AC50,[6],10 µM (active)
same,AC50,[10],2.26 µM (active)
same,AC50,[2],2.35 µM (active)
same,AC50,[3],136 nM (active)
same,AC50,[15],4.33 µM (active)
same,AC50,[7],0.0534 µM (active)
same,AC50,[11],6.58 µM (active)
same,AC50,[16],3.99 µM (active)
same,AC50,"rat CYP2C6, gene 293989",1.39 µM (active)
same,AC50,[4],7.23 µM (active)
same,AC50,[12],6.92 µM (active)
same,AC50,"rat CYP3A1, gene 25642",2.92 µM (active)
same,AC50,[5],5.57 µM (active)
CCCCC(CC)COC(=O)c1ccccc1C(=O)OCC(CC)CCCC (stereo not drawn),outcome,[9],inactive
same,outcome,[2],inactive
same,outcome,[3],inactive
